# In the supplement of paper PMC6555819:
# What was measured:
# Experiment in all cases: PBM binding z-score (relative to random genomic background probes); higher = stronger binding; sequences stand for … in GC…GCGATTGACAGCGTAGAATGAAGG
# [1] = test system: FXR:RXRa (NR concentration 270 nM, RXRa partner concentration 90 nM)
# Procedure, shortened: (§1)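 Random background probes are the reference for binding z-scores. These scores derive from regression-normalized fluorescence on custom Agilent 4×180K protein-binding microarrays incubated 1 h with ligand-free nuclear receptor dimers. Binding was detected with antibodies against each partner (one per run).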
# [2] = test system: LXRa:RXRa (NR concentration 270 nM, RXRa partner concentration 90 nM)
# Procedure, shortened: as §1
# [3] = test system: LXRa homodimer (NR concentration 270 nM)
# Procedure, shortened: as §1
# [4] = test system: LXRb:RXRa (NR concentration 270 nM, RXRa partner concentration 90 nM)
# Procedure, shortened: as §1
# [5] = test system: LXRb homodimer (NR concentration 270 nM)
# Procedure, shortened: as §1
# [6] = test system: PPARa:RXRa (NR concentration 270 nM, RXRa partner concentration 90 nM)
# Procedure, shortened: as §1
# [7] = test system: PPARg:RXRa 270nM:90nM, anti-RXR (NR concentration 270 nM, RXRa partner concentration 90 nM)
# Procedure, shortened: as §1
# [8] = test system: PPARg:RXRa 30nM:10nM, anti-RXR (NR concentration 30 nM, RXRa partner concentration 10 nM)
# Procedure, shortened: as §1
# [9] = test system: PPARg:RXRa 90nM:30nM, anti-RXR (NR concentration 90 nM, RXRa partner concentration 30 nM)
# Procedure, shortened: as §1
# [10] = test system: PPARg:RXRa DBDmut IVT, anti-RXR (DBD mutation: RXRa K156A/R161A, NR concentration 270 nM, RXRa partner concentration 90 nM)
# Procedure, shortened: as §1
# [11] = test system: PPARg:RXRa IVT, anti-PPARg (NR concentration 270 nM, RXRa partner concentration 90 nM)
# Procedure, shortened: as §1
# [12] = test system: PPARg DBDmut:RXRa IVT, anti-PPARg (DBD mutation: PPARg1 K132A/R137A, NR concentration 270 nM, RXRa partner concentration 90 nM)
# Procedure, shortened: as §1
# [13] = test system: PPARg DBDmut IVT, anti-PPARg (DBD mutation: PPARg1 K132A/R137A, NR concentration 270 nM)
# Procedure, shortened: as §1
# [14] = test system: PPARg homodimer (NR concentration 180 nM)
# Procedure, shortened: as §1
# [15] = test system: PXR:RXRa (NR concentration 270 nM, RXRa partner concentration 90 nM)
# Procedure, shortened: as §1
# [16] = test system: PXR homodimer (NR concentration 270 nM)
# Procedure, shortened: as §1
# [17] = test system: RARa:RXR (NR concentration 270 nM, RXRa partner concentration 90 nM)
# Procedure, shortened: as §1
# [18] = test system: RARa homodimer (NR concentration 270 nM)
# Procedure, shortened: as §1
# [19] = test system: RARb:RXRa (NR concentration 270 nM, RXRa partner concentration 90 nM)
# Procedure, shortened: as §1
Sequence,PBM binding z-score [1],PBM binding z-score [2],PBM binding z-score [3],PBM binding z-score [4],PBM binding z-score [5],PBM binding z-score [6],PBM binding z-score [7],PBM binding z-score [8],PBM binding z-score [9],PBM binding z-score [10],PBM binding z-score [11],PBM binding z-score [12],PBM binding z-score [13],PBM binding z-score [14],PBM binding z-score [15],PBM binding z-score [16],PBM binding z-score [17],PBM binding z-score [18],PBM binding z-score [19]
ACTAGTAGGCCAAGGGTCACTCAAGATTAGTCCG,2.69,2.91,0.417,2.98,0.0422,5.64,9.26,10.9,10.4,5.4,6.33,0.82,1.01,2.17,3.24,-0.0548,4.2,0.166,3.61
TCTTGTAGATCAAAGCTTAAGAAAGCCGAAGCCT,-0.314,0.0464,-0.571,-0.365,-0.532,0.317,1.5,2.55,2.08,1.63,0.218,-0.031,-0.413,-0.405,-0.275,-0.758,-0.177,-0.517,-0.506
CGAACTAGGTCAGAGCAGGACAGTGAAGGATGAT,1.33,0.722,-0.112,0.261,-0.67,3.19,5.01,2.43,4.19,7.51,7.58,2.72,2.03,0.79,1.15,-0.0767,1.54,-0.158,2.94
ACTAGAAGGCCAAGGGTCACTCAAGATTAGTCCG,3.27,3.28,0.426,3.25,-0.267,4.51,7.08,5.69,7.96,0.756,3.55,0.734,-0.0604,5,3.73,0.235,5.15,1.18,3.92
GATACAGGGTGAGCTAGAGGCCAGAGTATGGAAA,-0.454,-0.464,-0.638,-0.678,-1.4,0.23,-0.0418,-0.29,-0.422,0.274,0.614,-0.0983,-0.828,-0.261,-0.31,-0.845,0.0105,-0.483,0.744
AGTCAAAGTTCATCTGGGTAACGTAAGATATGCT,6.32,6.01,5.7,4.05,1.69,4.98,6.09,3.73,5.62,1.05,3.77,0.881,0.701,2.39,5.16,5.32,3.69,1.4,4.81
ATATGTAGGTTAGCTGGGGTCATTCCGACTAGGC,4.03,5.97,3.23,4.79,1.3,5.14,5.12,2.35,4.36,6.8,5.93,1.65,0.994,3.16,6.18,3.73,5.3,0.761,2.99
AGTCAAAGTTCACTAGGCAACGTAAGATTCAGCT,5.28,5.12,2.72,2.89,0.757,4.5,6.21,3.31,5.38,1.55,3.93,1.31,0.663,1.75,3.81,2.09,3.04,0.611,4.78
CTAACTAGGTCACGAAAGGTCAAAGTCGAATGAC,7.37,8.22,7.7,7.44,2.3,6.57,8.24,7.33,8.68,8.88,9.03,2.32,2.06,5.96,6.97,3.14,7.47,2.75,5.6
CATACAGGGTCATCTAGGCCAGAGTAGGGACGGC,6.67,4.77,0.311,3.7,0.71,5.58,5.22,2.16,4.02,1.89,3.92,1.57,0.152,1.63,3.65,0.88,4.05,0.656,4.3
ACTTACGGGTCAAGGAGGTTATAGCACGCGTATA,6.35,4.93,1.1,4.17,0.922,5.72,5.1,2.1,3.84,2.9,3.94,1.06,0.844,2.7,4.24,1.47,4.99,1.24,4.09
CCTACTGGGCCAAAACGGTCATTGATGCCGATAA,-0.421,-0.427,0.0364,-0.333,-0.867,0.309,0.904,-0.186,0.162,2.93,2.65,0.0613,0.25,0.299,-0.497,-0.344,-0.365,-0.523,0.875
CCTACTGGGCCAAGGTCATAGATCAGTCAAAGCA,2.72,2.93,0.673,2.72,-0.469,4.19,4.41,2.23,3.84,3.5,4.88,0.145,-0.588,2.21,3.28,0.536,4.12,0.339,3.23
CGTCCAAGGTCAGAGAGGTCAGTGTATGCCGAGT,6.02,5.1,3.33,4.4,0.458,4.71,3.98,0.927,2.53,2.75,3.39,-0.0469,0.446,3.62,5.92,12.1,5.19,1.5,5.16
TCTTGTTGATCAAAGGTTAAGAAAGCCGAAGCCT,1.37,2.26,0.368,2.11,0.469,3.71,6.29,5.57,6.85,1.8,2.11,1.32,0.442,1.36,1.74,0.07,2.31,0.624,2.04
ACTAGGAGGACAAAGGTCAGAGCTACGCCAGTGA,4.32,4.18,1.5,3.58,0.612,5.33,8.36,7.87,8.99,2.03,4.63,0.268,-0.394,4.52,3.9,0.46,5.08,2.86,4.54
AGTCAAAGTTCAGGACGAGGTAAAGTAAAGCACG,4.27,3.89,1.34,1.9,0.465,3.54,4.89,1.9,4.21,0.127,1.81,0.318,0.49,2.36,2.86,1.28,2.84,1.52,4.33
CGGACTGGGGCAAAGGTTACCATACTCAGTACGA,1.68,1.67,-0.108,2.34,-0.125,6.02,9.26,9.67,11.7,6.11,6.8,0.377,0.924,1.68,2.76,-0.252,3.88,0.372,2.42
AGTCAAAGTTCAGGACGAGATAACGTAAAGCACG,3.4,3.72,1.12,1.81,0.41,3.28,4.8,2.31,3.71,-0.425,1.35,0.702,0.865,1.35,1.99,0.795,1.85,1.11,4.1
AATACAGGGTCACTAGGTCAGAGTAGGTACGAAT,6.69,5.67,2.22,4.43,1.37,6.03,7.62,4.74,7.08,5.74,6.99,2.72,2.61,4.65,4.34,1.23,5.62,1.85,4.67
AGTAAAAGTTCACTAGGTAACGTAAGATTCAGCT,4.14,4.44,3.1,2.6,1.17,4.32,5,2.09,4.23,2.43,4.33,0.938,1.34,2.48,3.04,2.08,2.39,1.61,4.39
TAGCCTAGGTGATTGGGCCAGTATAGTACGCATC,-0.581,-0.692,-0.293,-0.59,-0.51,-0.146,-0.141,-0.21,-0.578,0.598,1.35,-0.207,-0.683,-0.347,-0.55,-0.684,-0.276,-0.504,-0.13
CCTTACGGGTCTAGGTTATAGCACGGGTGGTACG,-0.122,-0.0116,0.0619,-0.517,-0.281,0.0671,-0.00243,-0.428,-0.39,-0.763,0.098,-1.1,-0.738,-0.385,-0.387,-0.0571,0.0446,-0.0691,0.467
GCATACGGGTCAAAGGTTATAGCATGAATAGAAT,7.92,5.85,0.463,5.74,0.733,7.06,9.95,10.1,11.7,4.64,6.5,1.34,2.31,3.95,6.29,0.519,8.51,0.512,4.49
CAAAGTAGGTCACGAAAGGTCAAAGTCGAATGAC,7.64,8.17,8.05,7.39,2.7,6.63,8.58,7.11,8.91,8.95,9.16,2.49,0.871,5.21,7.05,2.22,7.43,4.05,5.68
CCTTACGGGTCACGGTTATAGCACGGGTGGTACG,5.96,4.01,0.000447,3.23,-0.179,5.56,5.89,2.69,4.69,3,4.79,0.0456,-0.518,2.07,3.68,-0.0861,4.84,0.629,4.37
GATTCAGGGTCAGCTAGAGGCCAGAGTATGGAAA,5.24,3.64,-0.0707,3.25,-0.355,5.13,4.14,1.13,3.05,1.78,3.04,0.184,-0.207,2.1,3.77,0.432,4.59,0.68,4.5
ATACGTAGGTTATCGGGTCATTCAGTTTGCGCAT,3.01,3.2,1.41,2.88,1.18,3.58,3.39,0.883,2.46,3.06,3.95,1.74,0.954,2.79,3.74,8.01,3.84,0.759,2.59
CGAACTAGGTCCTTGACAGGACAGTGAATAGTAA,-0.28,-0.522,0.156,-0.566,-0.907,0.107,0.252,-0.201,-0.145,3.56,2.67,-0.17,0.14,-0.238,-0.527,-0.0323,-0.228,-0.233,-0.0437
TGAATGAGGTGAAAGATCAGGGAACGTGGCGTCG,1.19,1.1,-0.421,0.428,0.209,4.52,6.92,6.44,7.54,3.85,5,2.22,0.574,0.746,0.587,-0.0848,1.8,-0.562,1.48
